# In the library only some 8.1% were active in any assay of this set; here they are far more common.
# SW480 rerep: DNA re-replication induction in SW480 cells. Potency, µM (doses to about 46.1 µM), inactives show at the highest dose re-replication activation, hits mostly activators. 340,000 compounds, 1.8% hits. SW480 DNA re-replication, Hoechst DNA content imaging, 48 h; note: % of control where 0% means no effect; nearly all actives have a fitted effect of over 55% in size
#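 Image-based read-out: total Hoechst fluorescence of nuclei (405 nm excitation, 500-530 nm emission), with hits raising the fraction of high-intensity nuclei. SW480 colon cells incubated 48 hr with compounds at 37 C.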
# KB-3-1 cytotox: kills parental KB-3-1 adenocarcinoma cells; 400,000 compounds, 1.4% hits; AID 1347075; Potency, µM (series often up to 46.1 µM), hits mostly cytotoxic; KB-3-1 viability, CellTiter-Glo ATP luminescence, 72 h; note: % is set by controls: 0 for no effect and ±100 for the full control effect; nearly all actives have a fitted effect of over 60% in size
#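 Screening of KB-3-1 cells (DMEM, 10% FBS, phenol-red free) ran from lowest to highest compound concentration; after 72 h at 37 °C viability was read luminescently and curves fitted.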
# MCF10A rereplic: DNA re-replication induction in MCF 10a cells; MCF 10A DNA re-replication, Hoechst nuclear intensity, 48 h; Potency, µM (titrated, usually from 46.1 µM), inactives show at the top dose activity, positive = re-replication, usual class: activators; 350,000 compounds, 2.9% hits; note: % of control where 0% means no effect; nearly all actives have a fitted effect of over 50% in size
# ELG1 DNA repair: inhibitors of ELG1-dependent DNA repair in HEK293T cells; HEK293T ELG1-luciferase reporter, luminescence, 16 h; DNA damage induced by 5-fluorouridine; Potency, µM (series often up to 46.1 µM), for inactives: top-dose activity change, negative = inhibition, hits mostly inhibitors; 330,000 compounds, 2.3% hits; note: % is set by controls: 0 for no effect and ±100 for the full control effect; nearly all actives have a fitted effect of over 55% in size
#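 Overnight (16 hr) co-exposure of 2,000 cells/well to 5-fluorouridine and compound at 37 °C preceded detection. Luciferase was quantified via ONE-Glo luminescence; loss of signal denotes inhibition.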
# KB-V1 MDR tox: KB-V1 MDR subline cytotoxicity. KB-V1 MDR cells viability, CellTiter-Glo, 72 h. Potency, µM (highest dose often 46.1 µM), hits mostly cytotoxic. 400,000 compounds, 3.4% hits. AID 1347076; note: % is set by controls: 0 for no effect and ±100 for the full control effect; nearly all actives have a fitted effect of over 60% in size
#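 Cytotoxicity via CellTiter-Glo luminescence after 72 h compound exposure at 37 degrees C. Cells: drug-selected KB-V1 line, DMEM phenol-red free plus 10% FBS. Compounds tested at multiple concentrations; normalized data fitted to concentration-effect curves.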
# An asterisk follows results filed as active; i = inactive; ? = inconclusive; nt = no result given; [ ] = dose if it differs, or a comment. Calls come from the whole dose curve; as a rule, active = well fitted curve in the direction sought with a large enough effect; inconclusive = small, poorly fitted or top-dose-only effect, or another doubt; inactive = no such curve, though single readings can be large; an effect the other way counts as inactive or inconclusive. Potency is the fitted concentration of half-maximal effect.
SMILES,SW480 rerep,KB-3-1 cytotox,MCF10A rereplic,ELG1 DNA repair,KB-V1 MDR tox
Cc1ccc(S(=O)(=O)CCC(=O)c2cccc([N+](=O)[O-])c2)cc1,2%,i,3.7µM*,?,i
CCOC(=O)N1CCN(C(=O)c2ccc(Cn3c(=S)[nH]c4cc5c(cc4c3=O)OCO5)cc2)CC1,10%,i,13%,23µM*,?
CCCn1c(=N)c(C(=O)NCC2CCCO2)cc2c(=O)n3cccc(C)c3nc21 (stereo unspecified),?,21µM*,12µM*,-3%,i
COc1cccc(-n2nnc3c(=O)n(Cc4ccccc4Cl)cnc32)c1,-7%,i,-2%,18%,18µM*
CCN(CC(=O)Nc1c(F)cccc1F)C(=O)CCC(=O)c1ccc(F)cc1,-5%,i,-1%,21%,i
O=C(Cn1nnc2sc(-c3ccccc3)cc2c1=O)Nc1cccc(C(F)(F)F)c1,nt,i,nt,nt,i
CC(=O)Oc1ccc(C23c4ccccc4C2(OC(C)=O)c2cc(OC(C)=O)ccc23)cc1 (stereo unspecified),18µM*,?,5.2µM*,nt,?
O=C(CSCc1c(Cl)cccc1Cl)Nc1cccnc1,0%,i,-1%,-19%,?
Cc1ccc(-n2cnc3cc(C(=O)NC4CCCCCC4)ccc32)c(C)c1,nt,i,nt,nt,i
CC(C)C(NC(=O)c1ccccc1)C(=O)OCC(=O)N1CCCCC1 (stereo unspecified),-5%,i,7%,-2%,i
O=C(COC(=O)c1ccccc1)Nc1ccc2[nH]c(=O)[nH]c2c1,-114%,i,?,18%,?
O=C(c1cc(Cl)c(=O)n(Cc2ccc(Cl)cc2)c1)N1CCOCC1,-5%,i,-1%,-8%,21µM*
C/C(=N\NC(=O)CCc1c[nH]c2ccccc12)c1cccc([N+](=O)[O-])c1,7%,i,6%,-19%,i
COc1cc(/C=C(\C#N)C(=O)Nc2cc(C(F)(F)F)ccc2Cl)ccc1OCC(=O)Nc1cccc(C(F)(F)F)c1,?,i,21µM*,6%,i
CC(=O)c1ccc(S(=O)(=O)Nc2ccc3c(c2)OCO3)cc1,-5%,i,16%,-4%,i
CC1CCCC(NC(=O)COC(=O)[C@@H](NC(=O)c2ccco2)C(C)C)C1C (stereo partly specified),-16%,i,-36%,8%,i
Cn1c(N)c(C(=O)COC(=O)/C=C/c2ccc(Cl)cc2)c(=O)n(C)c1=O,-2%,i,2%,-14%,i
CC(C)c1cc(C(C)C)c(S(=O)(=O)N2c3ccccc3[C@@]3(Br)C[C@H]4C(=O)N[C@@H](Cc5ccccc5)C(=O)N4[C@@H]23)c(C(C)C)c1,?,16µM*,-28%,nt,?
Cc1ccc(C(=O)NC(C)c2ccc(C)c(C)c2)s1 (stereo unspecified),-7%,i,3%,nt,i
O=C(CSc1nnnn1-c1ccccc1F)NNC(=O)c1ccco1,-31%,i,?,15%,i
CC(C)(C)c1ccc(-n2nc(C#N)c(Cl)cc2=O)cc1,4.1µM*,?,2.9µM*,-12%,?
CCOc1ccccc1N1CC(C(=O)Nc2cc(S(=O)(=O)N3CCOCC3)ccc2OC(C)C)CC1=O (stereo unspecified),-25%,i,7%,nt,i
O=c1cc(CSc2ccccc2)[nH]c2ccccc12,-11%,i,-3%,12µM*,i
COc1cc(C(=O)NC2CCCc3ccccc32)cc(OC)c1C (stereo unspecified),0%,i,1%,-2%,i
CCCc1nc2sc3c(c2c(=O)n1NC(=O)c1ccco1)CC(C)(C)OC3,14%,i,17%,0%,i

# Source: PubChem
